In the library only some 2.9% were active in any assay of this set; here they are far more common.
Rango dissoc inh: inhibitors of RanGTP-induced Rango-importin beta complex dissociation. O95149+P62826. Biochemical FRET Rango-importin beta, RanGTP-induced dissociation. Potency, µM (doses to about 46.1 µM), without a hit: top-dose activity change, negative = inhibition. 340,000 tested, 0.071% active. AID 540253; note: potency is the fitted concentration of half-maximal effect; % of control where 0% means no effect; nearly all actives have a fitted effect of over 45% in size
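Quantitative HTS using a FRET biosensor: 0.1 uM Rango, 0.25 uM importin beta, 0.6 uM Ran, 2 mM GTP, 0.2 uM RCC1 final, PBS with DTT, Tween-20 and BSA. Post-read taken 45 min after Ran addition.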
DRD3 agonist: agonists of human D3 dopamine receptor | 410,000 tested, 0.58% active | P35462 | D3R DiscoveRx beta-arrestin cells, luminescence, 90 min | max activation, %; in the data active = max activation above about 30%; note: 0% is about no effect
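Agonist mode: compounds and dopamine controls were applied to plated cells for 90 min at 37 degrees C after an overnight attachment at 1500 cells/well. Luminescent read-out followed 30 - 60 minutes at room temperature with DiscoveRx detection reagent.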
MmCpn inh: M. maripaludis TRiC chaperonin inhibition. purified Mm-Cpn ATPase, ADP Transcreener TR-FRET. 330,000 tested, 0.031% active. Potency, µM (highest dose often 76.9 µM), inactives show at the top dose activity, negative = inhibition, usual class: inhibitors. AID 504842; active = well fitted inhibition curve with a large enough effect; inconclusive = small, poorly fitted or top-dose-only effect; note: potency is the fitted concentration of half-maximal effect; % is set by controls: 0 for no effect and ±100 for the full control effect; nearly all actives have a fitted effect of over 80% in size
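Reaction buffer contained 30 mM Tris pH 7.4, 100 mM KCl, 5 mM MgCl2 and 1 mM DTT. Mm-CPN (25 nM final) hydrolysed 10 uM ATP over 30 min at 37°C; ADP was read by HTRF.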
D3 antag: D3 dopamine receptor (human) antagonism; 360,000 tested, 2.5% active; P35462; max response, negative = inhibition, %; D3R cells, DiscoveRx beta-arrestin luminescence, antagonist mode; hits give low values; in the data active = max response below about -50%; inconclusive = no clear call, values can overlap the other calls; note: % is set by controls: 0 for no effect and ±100 for the full control effect
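Cells expressing the human receptor were seeded at 1500 cells/well, incubated overnight at 37 degrees C in 5% CO2, then exposed to library compounds with dopamine controls for 90 minutes at 37 degrees C before luminescent detection.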
TSG101-PTAP inh: blocks PTAP/TSG101 interaction to inhibit HIV-1 budding. 340,000 tested, under 10 active. AID 493005. Fluorescence polarization, FITC-PTAP peptide / Tsg101 binding. Potency, µM (doses to about 115 µM), for the others: at the highest dose activity change, negative = inhibition, most hits filed as inhibitors. Q99816; active = well fitted inhibition curve with a large enough effect in the main read-out, with a control signal flat, not every such curve was filed as active; inconclusive = small, poorly fitted or top-dose-only effect, or effect the other way, or a change in a side signal; inactive = no such curve, though single readings can be large or run the other way; note: potency is the fitted concentration of half-maximal effect; % of control where 0% means no effect
Target sequence (Q99816 whole entry, looked up): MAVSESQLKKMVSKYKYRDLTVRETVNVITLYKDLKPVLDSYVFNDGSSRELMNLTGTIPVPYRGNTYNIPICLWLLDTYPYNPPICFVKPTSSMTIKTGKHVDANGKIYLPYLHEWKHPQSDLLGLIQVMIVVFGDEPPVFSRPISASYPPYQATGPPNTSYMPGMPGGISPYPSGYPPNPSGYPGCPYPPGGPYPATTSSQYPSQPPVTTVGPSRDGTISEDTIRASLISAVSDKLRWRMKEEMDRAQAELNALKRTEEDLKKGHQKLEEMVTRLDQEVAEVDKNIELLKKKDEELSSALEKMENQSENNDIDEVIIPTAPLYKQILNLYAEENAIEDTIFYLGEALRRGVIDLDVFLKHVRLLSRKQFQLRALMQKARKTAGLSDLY
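Tsg101 binding domain (10 uM final) was mixed with compound and a FITC-labeled PTAP peptide (50 nM final) in HEPES pH 7.5 buffer with NaCl, Tween 20, EDTA and TCEP; fluorescence polarization was read after 20 min at r.t.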
Rango complex inh: inhibitors of Rango-importin beta complex formation; Potency, µM (series often up to 92.2 µM), for inactives: top-dose inhibition of complex formation; 340,000 tested, 0.031% active; AID 540263; Rango CFP/YFP FRET sensor + importin beta, 45 min;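 note: potency is the fitted concentration of half-maximal effect; 0% = DMSO wells and 100% = buffer wells lacking importin beta; nearly all actives have a fitted effect of over 15% in size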
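FRET biosensor (snurportin 1 IBB flanked by EYFP and cerulean), 50 nM, with compound 5 min, then 0.125 microM importin beta in PBS, 1 mM DTT, 0.02% Tween-20, 0.1% BSA. CFP/YFP ratio read after 45 min at room temperature; pre-read flags interference.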
* = called active by the depositor; u = inconclusive; x = no result given. Unless noted, calls come from the whole dose curve.

SMILES | Rango dissoc inh | DRD3 agonist | MmCpn inh | D3 antag | TSG101-PTAP inh | Rango complex inh
COc1ccc(Nc2nc(NCc3ccco3)nc(N/N=C/c3ccccc3)n2)cc1 | 3% | -6 | -1% | -51* | -4% | 0%
O=C(Cn1c(-c2cccs2)cc2ccccc21)N1CCN(c2ccc(F)cc2)CC1 | x | 7 | x | x | x | x
CCC(c1nc2ccccc2[nH]1)n1c(-c2ccnc(Cl)c2)nc2ccccc21 (stereo unspecified) | x | -11 | x | -75* | x | x
COc1ccccc1N1CCN(C(CNC(=O)C(=O)NCCc2ccccc2)c2cccnc2)CC1 (stereo unspecified) | x | 9 | x | x | x | x
CCOC(=O)c1c(Oc2ccc(OC)cc2)nnc(-c2ccccc2)c1-c1ccccc1 | x | 4 | x | x | x | x
COc1ccc(N(C)S(=O)(=O)c2cccc3cccnc23)c(OC)c1 | 1% | 31* | 2% | 34 | -5% | -3%
Cc1csc(N/N=C/c2ccc(O)c([N+](=O)[O-])c2)n1 | -1% | -10 | -2% | -54* | -2% | -3%
Cc1cc(C(=O)CSc2ccc(F)cc2)cc(C)c1OC(=S)N(C)C | -6% | 3 | 0% | 34 | -11% | -4%
CC(=O)Nc1ccc(NC(=O)c2cnn(-c3ccccc3)c2C2CCN(C(=O)OC(C)(C)C)CC2)cc1 | x | -5 | x | x | x | x
O=[N+]([O-])c1c(NCCCO)cc(Sc2ccc(Cl)cc2)c2nonc12 | -2% | -65 | -2% | -113* | -1% | -4%
O=C1c2ccccc2C(=O)N1CC1CCCO1 (stereo unspecified) | 11% | -6 | 1% | -13 | -7% | 2%
ClC(Cl)(c1nnnn1-c1ccccc1)c1nnnn1-c1ccccc1 | -1% | -8 | -4% | -72* | -3% | 0%
Cc1csc2nc(COc3ccc(NC(=O)COc4ccccc4F)cc3)cc(=O)n12 | x | -13 | x | x | x | x
O=C(NCCN1CCC(n2c(=O)[nH]c3ccccc32)CC1)c1ccc(Cl)cc1 | x | -15 | x | -51* | x | x
O=C(NCCN1CCC(n2c(=O)[nH]c3ccccc32)CC1)c1ccccc1Cl | x | -12 | x | -100* | x | x
COc1ccc(NC(=O)c2cc3ccccc3cc2O)cc1 | u | -9 | -1% | -61* | -1% | u
CC(C)c1nc2ccc(C(=O)Nc3ccccc3F)cc2o1 | x | -12 | x | x | x | x
COc1cc(NC(=O)[C@@H]2CCCN(S(=O)(=O)c3cccc4cccnc34)C2)cc(OC)c1OC | 12% | 43* | 0% | 106 | x | 0%
COc1cc(/C=C(\C#N)c2nc3ccc(C)cc3[nH]2)cc([N+](=O)[O-])c1O | -2% | -8 | -11% | u | -9% | u
Cc1cc(F)ccc1-c1cc(C(=O)NCc2ccc(C(F)(F)F)cc2)[nH]n1 | x | -16 | x | u | x | x
COc1cc(CNCc2ccccn2)ccc1OCc1ccc(Cl)cc1Cl | -2% | -11 | 1% | -67* | -1% | 0%
CCc1ccc(Cc2cnc(NC(=O)c3ccc4c(c3)CC(c3ccccc3)OC4=O)s2)cc1 (stereo unspecified) | x | 3 | x | x | x | x
CCN(CC)C(=O)C1=C(C)N(CCCOC)C(=O)C(CC(=O)NC2CC2)C1 (stereo unspecified) | x | -17 | x | -116* | x | x
COc1cccc(NC(=O)Cc2c(O)c3ccccc3[nH]c2=O)c1 | 0% | -4 | 0% | -11 | -5% | 2%
N#Cc1ccc(OCC(O)CN2CCN(C(c3ccccc3)c3ccccc3)CC2)cc1 (stereo unspecified) | 17% | -24 | 0% | -54* | -5% | 2%
COc1ccc(OC)c(/C(O)=C/C(=O)C(=O)Nc2cc(C)ccc2OC)c1 | -5% | -5 | 0% | -57* | 1% | -3%
Cc1ccc(S(=O)(=O)N2CCN(C(=O)c3c(C)nn(-c4ccccc4)c3Cl)CC2)cc1 | 1% | -14 | 3% | -71* | -3% | 1%
